Ten molecules from PubChem BioAssay (NCI) can be followed below.

A short description of experiment [1]: NCI Yeast Anticancer Drug Screen. Data for the rad50 strain (AID 155).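 Further: 0% = growth of vehicle-only cultures of the same strain.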 To be noted: S. cerevisiae rad50 strain growth inhibition, stronger effect = higher value. The method, boiled down:
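Yeast carrying a defined DNA repair defect were exposed to test compounds, and growth was compared with vehicle-treated controls to give percent inhibition.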

Experiment [2] in a line: NCI Yeast Anticancer Drug Screen. Data for the mec2-1 strain (AID 157). To be noted: S. cerevisiae mec2-1 strain, stronger effect = higher value. The method, boiled down:
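Compounds were applied to mec2-1 yeast cells. Their growth was then compared with that of vehicle-treated cultures to give growth inhibition.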

The nature of experiment [3]: NCI Yeast Anticancer Drug Screen. Data for the sgs1 mgt1 strain (AID 161).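 Further: 0% = growth of cultures given vehicle only.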 To be noted: S. cerevisiae sgs1 mgt1 strain, stronger effect = higher value. The method, boiled down:
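Growth of a repair-deficient yeast mutant was monitored after compound treatment and expressed as inhibition relative to vehicle-treated cultures.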

A short description of experiment [4]: NCI Yeast Anticancer Drug Screen. Data for the cln2 rad14 strain (AID 165).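 Further: 0% = growth equal to vehicle treated cultures.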 To be noted: S. cerevisiae cln2 rad14 strain, stronger effect = higher value. In outline:
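Strain: cln2 rad14 yeast, altered in cell cycle control and DNA damage repair. Read-out: growth inhibition vs vehicle.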

Experiment [5] in a line: NCI Yeast Anticancer Drug Screen. Data for the bub3 strain (AID 167). The conditions noted are these: S. cerevisiae bub3 mutant strain, stronger effect = higher value. In outline:
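Compounds were applied to a genetically altered yeast strain carrying a cell-cycle control defect. Growth inhibition was scored against vehicle-treated controls.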

The nature of experiment [6]: NCI Yeast Anticancer Drug Screen. Data for the mlh1 rad18 strain (AID 175). To be noted: S. cerevisiae mlh1 rad18 strain growth inhibition, stronger effect = higher value. In outline: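 A repair-deficient yeast strain is exposed to test compound, and growth is scored relative to vehicle-treated controls.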
Setting [7] is: at 5.0 µM (retest, dose inferred, filed as 0.5).
The mark [8] stands for this setting: at 50.0 µM (retest, dose inferred, filed as 5.0).

About 79,000 compounds went through this panel and 15% of them were active in at least one assay; those are over-represented in the sample as a whole. Unmarked numbers belong to inactive results. Active and inactive are the calls of the source. No stated cut-off is given here; in the data, active means growth inhibition above about 70%; inactive means the rest.

For `CCCCC(Oc1cc(C(C)(C)C)c(O)c(C(C)(C)C)c1)C(=O)O` (stereo not given), the growth inhibition was 21% in experiment [1] (setting [7]); 68% in experiment [1] (setting [8]); 99.1% (active) in experiment [1] (at 50.0 µM); 12% in experiment [2] (setting [7]); 70% (active) in experiment [2] (setting [8]); 99.4% (active) in experiment [2] (at 50.0 µM). In addition, the growth inhibition in experiment [3] (setting [7]) was 35%; in experiment [3] (setting [8]), 97% (active); in experiment [3] (at 50.0 µM) it was 99.5% (active); in experiment [4] (setting [7]) it was 49%; in experiment [4] (setting [8]), 95% (active); in experiment [4] (at 50.0 µM), 99% (active). Further, the growth inhibition in experiment [5] (setting [7]) is 3%; in experiment [5] (setting [8]) it was 97% (active); in experiment [5] (at 50.0 µM), 99.2% (active); in experiment [6] (setting [7]), 27%; in experiment [6] (setting [8]), 97% (active); in experiment [6] (at 50.0 µM), 98.9% (active).

Regarding `COc1ccc(C(CC(=O)c2ccc(C)cc2)Sc2ccccc2N)cc1` (stereo not given), the growth inhibition was 46% in experiment [1] (setting [7]); 51% in experiment [1] (setting [8]); -9.65% in experiment [1] (at 50.0 µM); 52% in experiment [2] (setting [7]); 52% in experiment [2] (setting [8]); 4.5% in experiment [2] (at 50.0 µM). Further, the growth inhibition is -16% in experiment [3] (setting [7]); 26% in experiment [3] (setting [8]); 26.5% in experiment [3] (at 50.0 µM); 44% in experiment [4] (setting [7]); 40% in experiment [4] (setting [8]); -15.2% in experiment [4] (at 50.0 µM). For the same molecule, the growth inhibition is 36% in experiment [5] (setting [7]); 17% in experiment [5] (setting [8]); 27.5% in experiment [5] (at 50.0 µM); 35% in experiment [6] (setting [7]); 50% in experiment [6] (setting [8]); 8.35% in experiment [6] (at 50.0 µM).

For the molecule `O=C1C=C(O)c2cc(Br)ccc2C1=O.[Ag]`, the growth inhibition in experiment [1] (setting [7]) is 99% (active); in experiment [1] (setting [8]), 99% (active); in experiment [1] (at 50.0 µM) it was 99.6% (active); in experiment [2] (setting [7]), 100% (active); in experiment [2] (setting [8]), 99% (active); in experiment [2] (at 50.0 µM) it was 99.5% (active). Also, the growth inhibition in experiment [3] (setting [7]) is 100% (active); in experiment [3] (setting [8]), 99% (active); in experiment [3] (at 50.0 µM), 99.7% (active); in experiment [4] (setting [7]), 99% (active); in experiment [4] (setting [8]), 99% (active); in experiment [4] (at 50.0 µM), 99.5% (active). In addition, the growth inhibition was 100% (active) in experiment [5] (setting [7]); 99% (active) in experiment [5] (setting [8]); 99.7% (active) in experiment [5] (at 50.0 µM); 99% (active) in experiment [6] (setting [7]); 99% (active) in experiment [6] (setting [8]); 99.1% (active) in experiment [6] (at 50.0 µM).

As for `CC(C)N1C(=O)c2ccccc2S1(Cl)c1ccccc1` (stereo not given), the growth inhibition in experiment [1] (setting [7]) was 2%; in experiment [1] (setting [8]) it was 0%; in experiment [1] (at 50.0 µM), 97.5% (active); in experiment [2] (setting [7]), -6%; in experiment [2] (setting [8]), 6%; in experiment [2] (at 50.0 µM) it was 96.8% (active). Also, the growth inhibition in experiment [3] (setting [7]) is 4%; in experiment [3] (setting [8]), -3%; in experiment [3] (at 50.0 µM), 94.5% (active); in experiment [4] (setting [7]), -2%; in experiment [4] (setting [8]) it was 2%; in experiment [4] (at 50.0 µM), 88.2% (active). Moreover, the growth inhibition in experiment [5] (setting [7]) was -7%; in experiment [5] (setting [8]) it was -6%; in experiment [5] (at 50.0 µM), 98.5% (active); in experiment [6] (setting [7]) it was -2%; in experiment [6] (setting [8]), 4%; in experiment [6] (at 50.0 µM), 98.3% (active).

As for `CN(C)CC/C(=N\Nc1ccc([N+](=O)[O-])cc1)c1ccccc1`, the growth inhibition in experiment [1] (setting [7]) is 12%; in experiment [1] (setting [8]), 65%; in experiment [1] (at 50.0 µM), 99.5% (active); in experiment [2] (setting [7]), 8%; in experiment [2] (setting [8]) it was 86% (active); in experiment [2] (at 50.0 µM), 84.4% (active). Also, the growth inhibition in experiment [3] (setting [7]) was 29%; in experiment [3] (setting [8]) it was 96% (active); in experiment [3] (at 50.0 µM), 99.2% (active); in experiment [4] (setting [7]), 1%; in experiment [4] (setting [8]), 62%; in experiment [4] (at 50.0 µM) it was 98.8% (active). Further, the growth inhibition in experiment [5] (setting [7]) was 8%; in experiment [5] (setting [8]) it was 98% (active); in experiment [5] (at 50.0 µM), 99.7% (active); in experiment [6] (setting [7]), 19%; in experiment [6] (setting [8]), 97% (active); in experiment [6] (at 50.0 µM), 98.5% (active).

As for `CCCCCN(CCCCC)CCNc1ccc(C)c2sc3ccccc3c(=O)c12`, the growth inhibition in experiment [1] (setting [7]) was 2%; in experiment [1] (setting [8]), 96% (active); in experiment [1] (at 50.0 µM), 98.6% (active); in experiment [2] (setting [7]), 7%; in experiment [2] (setting [8]), 97% (active); in experiment [2] (at 50.0 µM) it was 97.3% (active). For the same molecule, the growth inhibition is 17% in experiment [3] (setting [7]); 97% (active) in experiment [3] (setting [8]); 98.2% (active) in experiment [3] (at 50.0 µM); 5% in experiment [4] (setting [7]); 93% (active) in experiment [4] (setting [8]); 95.7% (active) in experiment [4] (at 50.0 µM). The growth inhibition in experiment [5] (setting [7]) was 7%; in experiment [5] (setting [8]), 97% (active); in experiment [5] (at 50.0 µM), 96.8% (active); in experiment [6] (setting [7]), 9%; in experiment [6] (setting [8]), 97% (active); in experiment [6] (at 50.0 µM) it was 97% (active).

In the case of `CCOC(=O)c1ccc(O)c(OC)c1`, the growth inhibition in experiment [1] (setting [7]) was -2%; in experiment [1] (setting [8]) it was 10%; in experiment [1] (at 50.0 µM) it was 2%; in experiment [2] (setting [7]), 7%; in experiment [2] (setting [8]) it was 3%; in experiment [2] (at 50.0 µM) it was 1.5%. For the same molecule, the growth inhibition in experiment [3] (setting [7]) was 3%; in experiment [3] (setting [8]), 2%; in experiment [3] (at 50.0 µM) it was -18.6%; in experiment [4] (setting [7]), -5%; in experiment [4] (setting [8]), 5%; in experiment [4] (at 50.0 µM), -13.8%. Besides, the growth inhibition in experiment [5] (setting [7]) is 61%; in experiment [5] (setting [8]) it was 93% (active); in experiment [5] (at 50.0 µM), 90.2% (active); in experiment [6] (setting [7]), -3%; in experiment [6] (setting [8]) it was 0%; in experiment [6] (at 50.0 µM), -7.1%.

For the molecule `CCCCCCCCCCCCCCCCCC(=O)OCCOCCO`, the growth inhibition was -12% in experiment [1] (setting [7]); -16% in experiment [1] (setting [8]); -2.4% in experiment [1] (at 50.0 µM); -22% in experiment [2] (setting [7]); -46% in experiment [2] (setting [8]); -0.25% in experiment [2] (at 50.0 µM). In addition, the growth inhibition in experiment [3] (setting [7]) is -10%; in experiment [3] (setting [8]), -23%; in experiment [3] (at 50.0 µM), -2.7%; in experiment [4] (setting [7]) it was -33%; in experiment [4] (setting [8]), -21%; in experiment [4] (at 50.0 µM) it was 60.8%. The growth inhibition is -27% in experiment [5] (setting [7]); -24% in experiment [5] (setting [8]); -13.3% in experiment [5] (at 50.0 µM); -28% in experiment [6] (setting [7]); -25% in experiment [6] (setting [8]); -21.6% in experiment [6] (at 50.0 µM).

For `CNC1=C2NC(=O)/C(C)=C\C=C\C(C)C(O)C(C)C(O)C(C)C(OC(C)=O)C(C)C(OC)/C=C/OC3(C)Oc4c(C)c(O)c(c(c4C3=O)C1=O)C2=O` (stereo not given), the growth inhibition was -6% in experiment [1] (setting [7]); 56% in experiment [1] (setting [8]); 52.3% in experiment [1] (at 50.0 µM); -2% in experiment [2] (setting [7]); 61% in experiment [2] (setting [8]); 52.8% in experiment [2] (at 50.0 µM). For the same molecule, the growth inhibition in experiment [3] (setting [7]) is 1%; in experiment [3] (setting [8]) it was 55%; in experiment [3] (at 50.0 µM), 45.7%; in experiment [4] (setting [7]), -4%; in experiment [4] (setting [8]) it was 59%; in experiment [4] (at 50.0 µM), 49%. Further, the growth inhibition in experiment [5] (setting [7]) was -2%; in experiment [5] (setting [8]), 58%; in experiment [5] (at 50.0 µM), 52%; in experiment [6] (setting [7]) it was -4%; in experiment [6] (setting [8]), 64%; in experiment [6] (at 50.0 µM), 56.5%.

Regarding `COC(=O)N/N=C(\c1ccc(O)cc1)C(C)C1(O)C(=O)Nc2ccccc21` (stereo not given), the growth inhibition was -16% in experiment [1] (setting [7]); 35% in experiment [1] (setting [8]); -19.5% in experiment [1] (at 50.0 µM); 6% in experiment [2] (setting [7]); 20% in experiment [2] (setting [8]); 7.45% in experiment [2] (at 50.0 µM). The growth inhibition was 7% in experiment [3] (setting [7]); 26% in experiment [3] (setting [8]); 16.9% in experiment [3] (at 50.0 µM); -2% in experiment [4] (setting [7]); 23% in experiment [4] (setting [8]); -30.2% in experiment [4] (at 50.0 µM). The growth inhibition was 1% in experiment [5] (setting [7]); 34% in experiment [5] (setting [8]); -0.8% in experiment [5] (at 50.0 µM); -3% in experiment [6] (setting [7]); 28% in experiment [6] (setting [8]); 14.2% in experiment [6] (at 50.0 µM).
